C diff growth: C. difficile growth inhibition. growth activity, negative = inhibition, % at 16 µg/mL (by protocol). AID 1259249. Clostridium difficile clinical isolate growth, OD600, 24 h; active compounds read low. 0.25% of 86,000 active;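 active = mean growth activity at or below -80% and every replicate also at or below -80%; inconclusive = mean at or below -80% but some replicate above -80%; inactive = mean growth activity above -80%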;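 note: 0% = DMSO wells and -100% = levofloxacin 16 µg/mL wells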
Pf Dd2 growth: blocks growth of Plasmodium falciparum Dd2 parasites; activity change, % at 10 µM; 2.3% of 94,000 active; AID 1159554; P. falciparum Dd2 growth, SYBR Green, 72 h; active compounds read low; in the data active = activity change below about -80%; inconclusive = no clear call, values can overlap the other calls
T cruzi growth-1: T. cruzi proliferation inhibition. T. cruzi beta-gal in NIH3T3, GalScreen luminescence, 90 h. 5.9% of 77,000 active. AID 624255. inhibition, % at 8.34 µM;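 active = mean inhibition above about 93%, with at least 55% of replicates each passing it, limit read from the data, passing the limit was not always enough; inconclusive = only one of those two conditions holds; inactive = neither condition holds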
T cruzi growth-2: Trypanosoma cruzi proliferation inhibition; 72% of 5,600 active; inhibition, % at 8.35 µM; T. cruzi beta-gal in NIH3T3, GalScreen luminescence, 90 h; shares compounds with T cruzi growth-1; AID 651739;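 active = mean replicate inhibition above about 95% and at least 55% of replicates individually reaching it, limit read from the data; inconclusive = only one of the two criteria is met; inactive = neither criterion is met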
T cruzi growth-3: Trypanosoma cruzi proliferation inhibition; shares compounds with T cruzi growth-1; AID 651740; T. cruzi beta-gal in NIH3T3, GalScreen luminescence, 90 h; 21% of 5,600 active; inhibition, % at 2.09 µM;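 active = mean inhibition above about 95%, with at least 55% of replicates also reaching it, limit read from the data; inconclusive = meets just one of the two conditions; inactive = meets neither condition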;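 note: plate controls were neutral control median for no effect and positive control median for full effect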
NIH3T3 tox: kills mouse NIH/3T3 fibroblasts | 14% of 5,600 active | cytotoxicity (signal decrease), % at 8.35 µM | NIH/3T3 viability, CellTiter-Glo ATP luminescence, 90 h | shares compounds with T cruzi growth-1;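 active = mean signal decrease across replicates above about 35% based on untreated-well scatter, with enough replicates individually passing, limit read from the data; inconclusive = no rule stated though some were filed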;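 note: 0% = median of neutral control wells and 100% = median of positive control wells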
NIH3T3 tox 2: NIH/3T3 (mouse) viability loss; NIH/3T3 viability, CellTiter-Glo ATP luminescence, 90 h; 56% of 5,600 active; inhibition, % at 24.9 µM; shares compounds with T cruzi growth-1;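 active = mean loss of cell viability signal at or above a set limit, and enough replicates individually reaching it; inconclusive = meets only the mean limit or only the replicate share; inactive = meets neither condition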;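 note: 0% = median of neutral control wells and 100% = median of positive control wells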
The depositor's hits bear a star; ? = inconclusive; . = no result shown. In the library only some 6.7% were active in any assay of this set; here they are far more common.

SMILES | C diff growth | Pf Dd2 growth | T cruzi growth-1 | T cruzi growth-2 | T cruzi growth-3 | NIH3T3 tox | NIH3T3 tox 2
CCCNC(=O)N1CC2(CCN(C(=O)c3ccncc3)CC2)c2c([nH]c3cc(OC)ccc23)[C@@H]1CO | -3 | 1 | . | . | . | . | .
C[C@H](CO)N1C[C@H](C)[C@@H](CN(C)S(=O)(=O)c2ccccc2F)Oc2ncc(C#Cc3ccncc3)cc2C1=O | 6 | -25 | 28 | . | . | . | .
C[C@@H]1CN([C@H](C)CO)C(=O)c2cc(NC(=O)Nc3cccc4ccccc34)ccc2O[C@@H]1CN(C)Cc1ccc(Oc2ccccc2)cc1 | 8 | -4 | 117* | 101* | 48 | 41* | ?
C[C@@H]1CN([C@H](C)CO)C(=O)c2cc(NC(=O)CCCCCC(=O)Nc3ccccc3N)ccc2O[C@@H]1CN(C)S(=O)(=O)c1ccccc1 | -8 | 16 | . | . | . | . | .
O=C(C[C@@H]1CC[C@H]2[C@@H](COC[C@H](O)CN2S(=O)(=O)c2ccccc2)O1)NCc1ccc(-c2ccccc2)cc1 | 58 | -33 | 34 | . | . | . | .
C[C@@H]1CCCCO[C@H](CN(C)S(C)(=O)=O)[C@H](C)CN([C@@H](C)CO)C(=O)c2cc(NC(=O)Nc3ccccc3)ccc2O1 | 0 | 0 | 64 | . | . | . | .
CCCN(C)C[C@@H]1Oc2cc(C#Cc3cccc(OC)c3)ccc2S(=O)(=O)N([C@H](C)CO)C[C@@H]1C | 1 | -37 | . | . | . | . | .
Cc1noc(C)c1S(=O)(=O)N(C)C[C@H]1OCCCC[C@H](C)Oc2ccc(NC(=O)Nc3ccc4c(c3)OCO4)cc2C(=O)N([C@H](C)CO)C[C@@H]1C | -2 | -22 | 90 | . | . | . | .
CN(C)CC#Cc1ccc([C@@H]2[C@@H](CO)N3CCCCN(C(=O)Nc4ccc(F)cc4)C[C@@H]23)cc1 | 14 | -20 | ? | 106* | 82 | 2 | ?
C[C@H]1CN([C@@H](C)CO)C(=O)c2cc(C#CC3CCCC3)cnc2O[C@@H]1CN(C)C(=O)Nc1ccccc1 | 6 | -7 | 47 | . | . | . | .
C[C@H]1CN([C@@H](C)CO)S(=O)(=O)c2ccc(-c3cccc(C#N)c3)cc2O[C@H]1CN(C)C(=O)c1ccc(F)cc1 | 7 | -64 | 103* | 89 | 44 | 30 | 78*
C[C@H](CO)N1C[C@H](C)[C@H](CN(C)S(=O)(=O)c2cccc(F)c2)Oc2ncc(C#Cc3ccc(F)cc3)cc2C1=O | 6 | -68 | 80 | . | . | . | .
O=C(NCC[C@@H]1CC[C@@H](NC(=O)C2CCCCC2)[C@H](CO)O1)Nc1ccc(Cl)cc1 | . | 28 | 12 | . | . | . | .
O=S(=O)(N[C@H]1CC[C@@H](CCn2cc(-c3ccccc3F)nn2)O[C@H]1CO)c1ccc(Cl)cc1 | -7 | -61 | 56 | . | . | . | .
C[C@@H]1CN([C@@H](C)CO)C(=O)c2cc(NC(=O)CCCN(C)C)ccc2O[C@H]1CN(C)Cc1ccncc1 | -2 | 7 | -2 | . | . | . | .
COc1cccc(-c2ccc([C@@H]3[C@@H](CO)N4C(=O)CN(C(=O)C5CC5)C[C@H]34)cc2)c1 | -4 | -13 | . | . | . | . | .
COc1ccccc1-c1ccc2c(c1)O[C@@H](CN(C)C(=O)c1ccncc1)[C@@H](C)CN([C@@H](C)CO)S2(=O)=O | 1 | -10 | 108* | 96* | 88 | 10 | 25*
N#C[C@@H]1[C@@H](c2ccc(C#CCC3CCCC3)cc2)[C@H](CO)N1C(=O)c1ccccn1 | -6 | -24 | 97* | ? | 112* | -1 | 107*
CCCC#Cc1ccc([C@H]2[C@@H](C#N)N(C(=O)CN3CCOCC3)[C@H]2CO)cc1 | 1 | -14 | 98* | 103* | 84 | 18 | ?
O=C(C1CCCC1)N1CC2(C1)[C@@H](c1ccccc1)[C@@H](CO)N2Cc1ccc(Cl)cc1 | 12 | -16 | . | . | . | . | .
COCC(=O)N1[C@@H](C#N)[C@@H](c2ccccc2)[C@@H]1CO | -3 | 32 | 28 | . | . | . | .
N#C[C@H]1[C@@H](c2ccc(C3=CCCCC3)cc2)[C@H](CO)N1S(=O)(=O)c1cccc(F)c1 | 1 | -18 | 100* | 100* | 64 | 45* | 103*
CCCNC(=O)[C@@H]1[C@@H](CO)[C@@H]2Cn3c(ccc(C4=CCCC4)c3=O)[C@@H]2N1C(=O)c1cnccn1 | 1 | -7 | 97* | 22 | 0 | -22 | -3
C[C@@H]1CN([C@@H](C)CO)S(=O)(=O)c2ccc(C3=CCCC3)cc2O[C@H]1CN(C)C(=O)Nc1ccc2c(c1)OCO2 | -7 | -58 | 112* | 106* | 17 | 10 | 61*
COc1ccc(S(=O)(=O)N(C)C[C@H]2OCCCC[C@H](C)Oc3ccc(NC(=O)c4ccccc4)cc3C(=O)N([C@H](C)CO)C[C@@H]2C)cc1 | 22 | -71 | 89 | . | . | . | .
SMILES | C diff growth | Pf Dd2 growth | T cruzi growth-1 | T cruzi growth-2 | T cruzi growth-3 | NIH3T3 tox | NIH3T3 tox 2
C[C@H](O)C#Cc1cnc2c(c1)C(=O)N([C@H](C)CO)C[C@H](C)[C@H](CN(C)Cc1cccc(F)c1)O2 | -1 | 14 | 32 | . | . | . | .
COc1cccc(C#Cc2ccc([C@@H]3[C@@H](C#N)N(C(=O)C4CC4)[C@@H]3CO)cc2)c1 | 6 | 0 | 83 | . | . | . | .
COc1ccc(S(=O)(=O)Nc2ccc3c(c2)C(=O)N([C@@H](C)CO)C[C@@H](C)[C@H](CN(C)Cc2ccc4c(c2)OCO4)OCCCC[C@H](C)O3)cc1 | -1 | -53 | 100* | 109* | -2 | 11 | 65*
COc1ccc(CN(C)C[C@H]2OCCCC[C@H](C)Oc3ccc(NC(=O)c4ccccc4)cc3C(=O)N([C@@H](C)CO)C[C@H]2C)cc1 | -8 | -64 | 53 | . | . | . | .
C[C@@H]1CN([C@@H](C)CO)C(=O)c2cc(NS(=O)(=O)c3ccc(F)cc3)ccc2O[C@@H]1CN(C)S(=O)(=O)c1cccs1 | -5 | 21 | 25 | . | . | . | .
CCCC#Cc1ccc([C@H]2[C@@H](CO)N3CCCCN(C(=O)c4ccc5c(c4)OCO5)C[C@H]23)cc1 | 5 | -39 | 117* | 104* | 79 | 51* | 103*
O=C(Nc1ccc(-c2ccccc2)cc1)[C@@H]1[C@@H](CO)[C@@H]2Cn3c(cccc3=O)[C@@H]2N1CC1CCCCC1 | 1 | -82* | ? | ? | 105* | -9 | 104*
Cc1ccc(S(=O)(=O)N2CC[C@@H]3[C@H](CO)Nc4ccc(C#Cc5ccccc5F)cc4[C@@H]32)cc1 | 55 | -4 | 85 | . | . | . | .
CCC(=O)N[C@@H]1C=C[C@@H](CC(=O)NCc2ccccc2OC)O[C@H]1CO | -1 | -6 | -94 | . | . | . | .
CO[C@H]1CN(C)C(=O)c2cc(NS(=O)(=O)c3cccc(F)c3)ccc2OC[C@@H](C)N(Cc2cc(F)ccc2F)C[C@H]1C | 11 | -33 | ? | 111* | 76 | -8 | 52*
Cc1ccc(S(=O)(=O)N2CC[C@@H]3[C@H]2c2cc(-c4ccc(C#N)cc4)ccc2N[C@@H]3CO)cc1 | 3 | 13 | 19 | . | . | . | .
